# Reference: PubChem BioAssay
# Calls of active or inactive are those of the source. Unless noted, how the calls were made is not given here.
# Tests used:
# [1] = A549 cell viability effects, profiling panel, calcein-AM fluorescence, 48 h, basal (AID 1162); conditions: higher = more signal; further: test concentration not given here
# [2] = adipocyte viability effects, profiling panel, cell-based, 3T3-L1 adipocytes, calcein-AM fluorescence, 48 h, basal (AID 1163); conditions: 3T3-L1 adipocytes viability, higher = more signal; further: test concentration not given here
# [3] = HepG2 cell viability effects, profiling panel, calcein-AM fluorescence, 48 h, basal (AID 1164); conditions: higher = more signal; further: test concentration not given here
# [4] = MM1S cell viability effects, profiling panel, calcein-AM fluorescence, 48 h, basal (AID 1165); conditions: higher = more signal;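 further: viability of MM1S multiple myeloma cells under basal unstimulated conditions; test concentration not given here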
# [5] = basal RPMI8226 viability, no added stimulus, profiling panel, cell-based, calcein-AM fluorescence, 48 h, PK04 Diversity Set (AID 1166); conditions: RPMI8226 myeloma viability, higher = more signal;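 further: cells grown under basal conditions without added stimulus; test concentration not given here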
# [6] = basal HepG2 mitochondrial membrane potential changes, profiling panel, cell-based, JC-1 fluorescence, 24 h, 100 nL compound (AID 1167); conditions: higher = more signal; further: test concentration not given here
# [7] = basal 3T3-L1 adipocyte mitochondrial potential changes, profiling panel, cell-based, JC-1 fluorescence, 3T3-L1 adipocytes, 24 h, 100 nL compound (AID 1168); conditions: JC-1 mitochondrial fluorescence, higher = more signal, called active from +8 up or from −8 down; further: test concentration not given here
# [8] = basal RPMI8226 mitochondrial membrane potential changes, profiling panel, cell-based, JC-1 fluorescence, 24 h, 100 nL compound (AID 1169); conditions: RPMI8226 myeloma, JC-1 mitochondrial potential fluorescence, higher = more signal; further: test concentration not given here
# [9] = basal MM1S mitochondrial membrane potential changes, profiling panel, cell-based, JC-1 fluorescence, 24 h, 100 nL compound (AID 1170); conditions: higher = more signal; further: test concentration not given here
# [10] = A549 lung cancer cell viability effects, profiling panel, resazurin fluorescence, 24 h, PK04 Diversity Set (AID 1171); conditions: higher = more signal, called active from +8 up or from −8 down; further: test concentration not given here
# [11] = HepG2 liver cancer cell viability effects, profiling panel, resazurin fluorescence, 24 h, PK04 Diversity Set (AID 1172); conditions: higher = more signal; further: test concentration not given here
# [12] = basal S. cerevisiae growth modulation, no modifier, primary screen, OD600, strain BY4716, 24 h, basal condition (AID 1173); conditions: OD600, 24 h, higher = more signal, called active from +8 up or from −8 down
# [13] = MM1S myeloma cell viability, profiling panel, resazurin fluorescence, basal, 24 h, PK04 Diversity Set (AID 1174); conditions: higher = more signal, called active from +8 up or from −8 down;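 further: MM1S multiple myeloma cell line; test concentration not given here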
# [14] = molecular target: Dihydroorotate dehydrogenase (quinone), mitochondrial (Plasmodium falciparum (isolate 3D7)) (UniProt Q08210); test: PfDHODH enzyme inhibitors, primary screen, biochemical, C-terminal His tag, absorbance 600 nm (AID 1175); conditions: DCIP absorbance 600 nm, higher = more signal, called active from +8 up or from −8 down;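 further: recombinant parasite enzyme with a five histidine tag at its C terminus; test concentration not given here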
# [15] = P. aeruginosa biofilm formation inhibitors, primary screen, strain PAO1, LB-PBS medium, absorbance 600 nm (AID 1176); further: test concentration not given here; conditions: P. aeruginosa PAO1 growth/biofilm, A600, 12 h; higher = more signal
# [16] = S. cerevisiae RM11-1a growth modifiers, primary screen, strain RM11-1a, OD600, basal, 24 h (AID 1177); conditions: OD600, 24 h, higher = more signal, called active from +8 up or from −8 down;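 further: cultures grown under basal conditions with no added stressor; test concentration not given here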
# [17] = E. coli acrAB mutant growth effects, primary screen, E. coli filamentation inducers, strain DRC39, OD650, 24 h (AID 1178); conditions: higher = more signal, called active from +8 up or from −8 down;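 further: growth measured as culture turbidity by optical density at 650 nm; test concentration not given here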
# [18] = E. coli acrAB mutant growth effects, primary screen, E. coli filamentation inducers, strain DRC39, OD650, 48 h (AID 1179);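 further: screen aims at cell division blockers that make cells filament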; conditions: E. coli DRC39 delta-acrAB growth, higher = more signal, called active from +8 up or from −8 down
# [19] = RPMI8226 myeloma cell viability, profiling panel, resazurin fluorescence, basal, 24 h, PK04 Diversity Set (AID 1180); conditions: higher = more signal;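 further: RPMI8826 multiple myeloma cell line at 5000 cells per well; test concentration not given here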
# [20] = molecular target: E3 ubiquitin-protein ligase XIAP (Homo sapiens) (UniProt P98170); test: XIAP binders, primary screen, biophysical, small-molecule microarray, fluorescence 635 nm (AID 1181); conditions: small-molecule microarray binding, higher = more signal;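 further: score merges 667 nm emission and signal to noise over triplicate slides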
# E3 ubiquitin-protein ligase XIAP (Homo sapiens), sequence (P98170 whole entry, looked up): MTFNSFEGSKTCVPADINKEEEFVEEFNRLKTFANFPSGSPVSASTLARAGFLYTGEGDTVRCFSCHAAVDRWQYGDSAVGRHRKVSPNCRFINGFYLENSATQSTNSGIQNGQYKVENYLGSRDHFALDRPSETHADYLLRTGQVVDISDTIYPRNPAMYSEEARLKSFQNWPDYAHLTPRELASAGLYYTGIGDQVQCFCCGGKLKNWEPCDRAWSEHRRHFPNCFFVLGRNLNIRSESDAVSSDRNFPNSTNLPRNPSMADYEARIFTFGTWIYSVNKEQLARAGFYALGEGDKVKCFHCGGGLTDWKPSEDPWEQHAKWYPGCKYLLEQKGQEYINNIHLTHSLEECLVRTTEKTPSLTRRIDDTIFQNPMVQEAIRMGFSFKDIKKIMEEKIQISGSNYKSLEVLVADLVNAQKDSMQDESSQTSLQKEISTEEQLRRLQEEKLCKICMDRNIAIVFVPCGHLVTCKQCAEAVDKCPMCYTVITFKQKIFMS
# Dihydroorotate dehydrogenase (quinone), mitochondrial (Plasmodium falciparum (isolate 3D7)), sequence (Q08210 whole entry, looked up): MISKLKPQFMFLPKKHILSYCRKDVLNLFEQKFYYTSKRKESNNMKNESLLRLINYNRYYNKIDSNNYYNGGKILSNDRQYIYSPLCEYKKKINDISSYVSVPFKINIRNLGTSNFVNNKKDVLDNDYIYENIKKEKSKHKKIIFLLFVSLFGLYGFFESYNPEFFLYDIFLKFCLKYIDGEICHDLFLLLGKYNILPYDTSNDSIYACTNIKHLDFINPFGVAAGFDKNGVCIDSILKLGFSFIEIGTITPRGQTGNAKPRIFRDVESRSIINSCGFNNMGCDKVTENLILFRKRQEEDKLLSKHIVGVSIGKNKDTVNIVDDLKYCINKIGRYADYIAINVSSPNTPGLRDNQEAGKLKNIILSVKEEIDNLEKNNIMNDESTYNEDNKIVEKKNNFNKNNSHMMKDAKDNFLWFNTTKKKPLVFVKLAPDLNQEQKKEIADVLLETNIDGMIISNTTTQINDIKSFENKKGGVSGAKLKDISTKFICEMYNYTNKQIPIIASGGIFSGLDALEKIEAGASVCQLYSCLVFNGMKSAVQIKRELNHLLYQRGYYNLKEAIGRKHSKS
SMILES,z-score [1],z-score [2],z-score [3],z-score [4],z-score [5],z-score [6],z-score [7],z-score [8],z-score [9],z-score [10],z-score [11],z-score [12],z-score [13],composite z-score [14],z-score [15],z-score [16],z-score [17],z-score [18],z-score [19],composite z-score [20]
O=C1O[C@H](c2ccccc2)[C@H](c2ccccc2)N2[C@H]1[C@@H](C(=O)Nc1nc3ccccc3s1)[C@]1(C(=O)Nc3ccc(C#CC4=CCCCC4)cc31)[C@H]2c1ccc(O)cc1,0.397,-0.197,0.992,-1.01,-2.01,-2.82,-0.216 (inactive),-0.886,-0.991,0.229 (inactive),0.98,-1.03 (inactive),0.306 (inactive),0.667 (inactive),0.517 (inactive),-0.286 (inactive),0.442 (inactive),0.382 (inactive),0.422,-0.13
COc1ccc([Si](C)(C)[C@@H]2[C@@H](CC(=O)N3Cc4ccccc4C[C@H]3CO)O[C@]3(C(=O)N(c4ccccc4)c4ccccc43)[C@H]2C)cc1,-0.77,0.703,-2.85,-2.37,-4.35,1.37,0.631 (inactive),-1.06,-2.08,-1.39 (inactive),-1.05,0.318 (inactive),-2.64 (inactive),1.13 (inactive),0.626 (inactive),2.42 (inactive),0.33 (inactive),-0.165 (inactive),-4.45,2.42
COCCOC(=O)N1C(=O)[C@@]2(c3ccccc31)[C@H](c1ccccc1OCCO)N1[C@H](c3ccccc3)[C@H](c3ccccc3)OC(=O)[C@H]1[C@@H]2C(=O)N1CCCCCCC1,-0.785,1,0.104,-2.51,-1.75,0.179,-0.256 (inactive),-0.641,-1.07,-0.585 (inactive),0.293,1.7 (inactive),-0.097 (inactive),0.054 (inactive),2.48 (inactive),1.39 (inactive),0.542 (inactive),-1.15 (inactive),-0.353,1.57
C=C(C(=O)CC[C@H](OC(=O)c1ccccc1-c1ccccc1C(=O)O)c1ccccc1OCCO)C(C)C,0.301,1.72,0.255,-3.44,-2.35,-0.266,0.585 (inactive),-0.636,0.63,0.109 (inactive),0.0659,-1.04 (inactive),0.181 (inactive),-0.169 (inactive),0.108 (inactive),-0.0722 (inactive),0.88 (inactive),0.32 (inactive),-0.268,0.194
